biological target: AMP-activated protein kinase, AMPK (Homo sapiens) (UniProt P54646+O43741+P54619+Q9UGJ0+Q9Y478+Q13131+Q9UGI9); test: AMP-dependent Kinase enzyme assay. An in vitro enzyme assay that detects ADP turnover that is directly proportional to AMPK activity. This uses naive AMPK that is activated during the assay with MK-8722; type: functional; design: scale not given: direction of the effect not stated beside the values; details: 30 µM

Compound	Percent Effect
CCCSCC(=O)NCc1cccc(CN(C)CC)c1	5.85%
Cn1cnc(S(=O)(=O)N2CCCCc3ccccc32)c1	-0.149%
COCC[C@]1(O)CCN(CC(=O)NCc2ccccc2C)C[C@H]1C	8.23%
O=S(=O)(NCCCn1cncn1)c1ccc2c(c1)OCCCO2	10.2%
CC(NCc1cccc(COC2CCCC2)c1)c1cnn(C)c1 (stereo not given)	3.6%
CN(CCc1ccccc1)c1cnn(C)c(=O)c1Br	7.95%
Cc1noc(C)c1S(=O)(=O)N1CCC(n2cccn2)CC1	-5.45%
CCc1ccc2nc(C)cc(C(=O)NC3CCNC3=O)c2c1 (stereo not given)	-4.37%
O=C(NCCc1cc(N2CCOCC2)nc(NC2CC2)n1)C1CCCO1 (stereo not given)	-0.703%
COCCC(=O)N1CCCC(CCC(=O)NCc2cccc(OC)c2)C1 (stereo not given)	14.2%
O=C(NCc1csc2ccc(Cl)cc12)c1cc2n(n1)CCNC2	10.6%
Cc1ccc(OCC(=O)N2CCOCC(O)(CN3CCCC3)C2)cc1C (stereo not given)	8.56%
CN(CCCOc1ccccc1Cl)C(=O)CN1C[C@@H]2CC[C@H](CC1=O)N2	10.1%
Cc1nc[nH]c1CN(C)Cc1cnn(-c2ccc(F)cc2)c1	10.8%
O=c1[nH]nc(CNCc2ccc(OC34CCCN(CC3)C4)cc2)[nH]1 (stereo not given)	-7.25%
CCNc1ncc(C(=O)NCc2csc(-c3cnccn3)n2)cn1	-2.88%
Cc1nc(C(C)C)sc1C(C)N(C)C(=O)c1ccc(=O)n(C)c1 (stereo not given)	5.47%
CN1CCN([C@H]2CCN(C(=O)c3cc(Cl)cn3C)C[C@H]2CCCO)CC1	13.2%
Cc1cc(=O)[nH]c(-n2nc(-c3cccs3)cc2N)n1	-13.8%
Cc1cc(C)n2cc(CN3CCC(N4CCN(C)C4=O)CC3)nc2n1	5.03%

Compound	Percent Effect
COCCN(Cc1ccccc1)C(=O)c1cnn(C)c1C	2.02%
COCCNS(=O)(=O)c1c(C)sc2ccccc12	-3.2%
Cc1noc(CCCNC(=O)C2CSCN2C(=O)C(C)(C)C)n1 (stereo not given)	-6.28%
Cn1ncc2c1CCCC2NCc1ccc(OCc2cccnc2)cc1 (stereo not given)	2.53%
CCC(CO)NC(=O)c1cc(COc2ccc(OC)cc2Cl)[nH]n1 (stereo not given)	-8.13%
COc1ccc(CCCC(=O)N2CCCC(n3cncn3)C2)cc1 (stereo not given)	4.51%
CCN(Cc1ccncc1)C1CCN(c2ccccc2)C1=O (stereo not given)	-7.01%
Cc1cccc(S(=O)(=O)NC2CCN(CC(F)(F)F)C2)c1 (stereo not given)	-6.29%
Cc1ccc(-c2cc(C(=O)N(C)Cc3noc4c3CCCC4)[nH]n2)s1	-10.3%
Cc1cc(=O)n2nc(Oc3cccc(I)c3)sc2n1	-1.18%
C=C(C)CN(CC)C(=O)Nc1ccccc1CN(C)C(C)=O	-1.91%
CN(C)c1cc2c(nn1)CCN(C(=O)c1ccc(-n3cccn3)nc1)C2	2.65%
CN(C)C(CNC(=O)OCC(F)(F)F)c1ccsc1 (stereo not given)	-1.15%
CN(Cc1cn(CC2CCNCC2)nn1)CC1CCCCO1 (stereo not given)	7.46%
CN(C)c1nc2sc(C(=O)N3CCNC(=O)CC3)cc2s1	0.0719%
CC1(C)CC1(C(=O)N1CC(c2cccnc2)C1)c1ccccc1F (stereo not given)	-6.17%
COCC(C)NC(=O)N1CCN(S(C)(=O)=O)CC1 (stereo not given)	11.4%
CCc1n[nH]c(C(=O)NCCn2ccnc2C)c1C	-2.67%
COc1ccccc1OCCN(C)Cc1c(C2CC2)[nH]c2ncccc12	11.7%
COC(=O)CSCc1nc(-c2ccc(Cl)cc2)no1	-4.75%
